# According to PubChem BioAssay (NCATS):
# Records with an inconclusive call do not appear. Unmarked numbers belong to inactive results. Active and inactive are the calls of the source. The call rests on the fitted dose curve; in most records, active means well fitted inhibition curve with a large enough effect; inconclusive means small, poorly fitted or top-dose-only effect; inactive means no such curve, though single readings can be large or run the other way.
# Assay: BET inhibitor-based combinations targeting novel dependencies in MECOM-rearranged (r) AML: HNT-34 cell line (AID 2202234); further: nearly all actives have a fitted effect of over 35% in size;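 on viability (% of control): plate controls were vehicle wells for no effect and cell-free wells for full effect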
# Conditions: HNT-34 AML viability, CellTiter-Glo luminescence, 48 h; series mostly up to 46 µM; viability (% of control): at the top concentration
# Excerpt: Ecotropic viral insertion site 1 (EVI1) is located on chromosome 3q26.2 as part of the MECOM (MDS and EVI1 complex) locus. Under normal hematopoiesis, EVI1 is a regulator of hematopoietic stem cell maintenance and self-renewal and EVI1 levels decrease as the cells differentiate. In approximately 5-10% of de novo acute myeloid leukemia (AML) EVI1 is aberrantly expressed, including Chromosomal inv(3)(q21;q26.2) or t(3;3)(q21;q26.2) alterations (MECOM-r) that account for about 50% of AML with EVI1 overexpression 31. AMLs with high levels of EVI1 have a poor prognosis and an overall survival time averaging between 10-14 months. EVI1 overexpression confers resistance in leukemia cells, highlighting the need to develop new targeted therapies for EVI1 overexpressing AMLs. Here, we performed an unbiased chemical drug screening by evaluating the single agent activity of a collection of 2,480 oncology-focused, approved and investigational drugs (NCATS Mechanism Interrogation Plates, MIPE v5.0) against a panel of seven AML cell lines. These included four MECOM-r cell-lines (AML-191, AML-194, UCSD-AML1 and HNT-34) and three non-MECOM-r AMLs (MV4-11, OCI-AML3 and SET-2). Exploiting the mechanistic redundancy built in the library, we identified target-level sensitivities in MECOM-r AML cells and relative activity as compared to other AML subtypes.
# A collection of 2480 mechanistically annotated dugs (MIPE v5.0) was used to screen four 3q26.2 rearranged AML cell lines and three non-3q26.2 rearranged AML cell lines. This library purposely exploits redundancy by including multiple inhibitors of key onco-targets, while simultaneously encompassing mechanistic diversity, targeting more than 800 distinct mechanisms of action. Briefly, cells were seeded in 5 uL of growth media using a Multidrop Combi dispenser into 1536 well white polystyrene tissue culture treated plates (Corning) at a density of 500cells/well. For each cell-line, for each of the 2480 drugs in MIPE v5.0 library, an 11-point dose curve was generated via a 1536 pin-tool. Plates were incubated for 48 hr at standard incubator conditions, covered by a stainless steel gasketed lid to prevent evaporation. Cell viability was determined by luminescence based, Cell Titer Glo assay (Promega). In detail, 3 uL of Cell Titer Glo were added to each well and plates were incubated at room temperature for 15 min with a stainless-steel lid in place. Luminescence readings were taken using a Viewlux (PerkinElmer) with a 2 s exposure time per plate. Compound dose-response curves were normalized to DMSO and empty well controls on each plate. Quantitative drug activity data from dose-response curves was determined utilizing area Under the Curve (AUC) and Z-transformed AUC (Z-AUC, a mean-centering transformation applied to each individual cell-line screened).
# Potency means the concentration at half of the fitted maximal effect.
SMILES,Potency,viability (% of control)
N#Cc1ccc(COC[C@H]2O[C@@H](n3c(NCc4ccc(Cl)c(Cl)c4)nc4c(N)ncnc43)[C@H](O)[C@@H]2O)cc1,2.95 µM (active),
Clc1cccc(-c2ccc(-c3nnc(CCCc4ccc5cccnc5n4)o3)cc2)c1,,100%
CCOCOC[C@H](C[C@H](C)C(=O)NO)NC(=O)c1ccc(Oc2ccccc2)cc1,26.3 µM (active),
CC(=O)Nc1ccc(C(=O)NC(C)(C)C)cc1,,77.2%
CC(C)(O)[C@H]1CC[C@@](C)([C@H]2[C@@H](O)C[C@@]3(C)[C@@H]4C[C@H](O[C@@H]5O[C@H](CO)[C@@H](O)[C@H](O)[C@H]5O)[C@H]5C(C)(C)[C@@H](O[C@@H]6OC[C@@H](O)[C@H](O)[C@H]6O)CC[C@@]56C[C@@]46CC[C@]23C)O1,,101%
CC(c1cc2ccccc2s1)N(O)C(N)=O (stereo not given),,104%
CN(C)c1ccccc1CN1CCCN(Cc2ccccc2N(C)C)C1c1ccncc1,,67.2%
COc1cc(NS(C)(=O)=O)ccc1Nc1c2ccccc2nc2ccccc12,0.372 µM (active),
Cc1[nH]c(/C=C2\C(=O)Nc3ccc(F)cc32)c(C)c1C(=O)NC[C@H](O)CN1CCOCC1,3.72 µM (active),
CCn1c(=O)c(-c2ccc(Cl)cc2Cl)cc2cnc(Nc3ccc(N4CCNCC4)c(F)c3)nc21,0.105 µM (active),
CCCS(=O)(=O)c1nc(NC2CC2)cc(-c2ccc3c(ccn3C3CC(C)(C)NC(C)(C)C3)c2)n1,3.12 µM (active),
CCCC1(CCC)CCC2(CCN(CCCN(CC)CC)C2)CC1,4.68 µM (active),
N#Cc1ccnc(N2C(=O)CC[C@H]2C(=O)N(c2cncc(F)c2)C(C(=O)NC2CC(F)(F)C2)c2ccccc2Cl)c1 (stereo not given in full),,94.1%
CC(=O)O[C@H]1C(=O)[C@@]2(C)C([C@H](OC(=O)c3ccccc3)[C@]3(O)C[C@H](OC(=O)[C@H](O)[C@@H](NC(=O)c4ccccc4)c4ccccc4)C(C)=C1C3(C)C)[C@]1(OC(C)=O)CO[C@@H]1C[C@@H]2O (stereo not given in full),0.0042 µM (active),
c1ccc2c(-c3cnn4cc(-c5ccc(OCCN6CCOCC6)cc5)cnc34)ccnc2c1,8.11 µM (active),
CC(C)C[C@H](NC(=O)[C@H](Cc1ccccc1)NC(=O)OCc1ccccc1)C(=O)C=O,,94.3%
CC(=O)N1CCN(c2ccc(NC(=O)Cc3cnc(-c4ccnc(F)c4)c(C)c3)nc2)CC1,,92.3%
CN1CCN(c2ccc3nc(-c4cc(C(C)(C)C)c(OCCCC(=O)NCCCN=[N+]=[N-])c(C(C)(C)C)c4)[nH]c3c2)CC1,9.34 µM (active),
C=C1C(=O)O[C@@H]2[C@H]3C(C)=CC[C@@]34O[C@@]4(C)CC[C@@H]12,10.5 µM (active),
Cn1cc(-c2cc(Oc3cc(F)c(NC(=O)C4(C(=O)Nc5ccccc5)CC4)cc3F)ccn2)cn1,5.25 µM (active),

SMILES,Potency,viability (% of control)
CN(C(=O)CNC(=O)/C=C/c1cccc(Cl)c1)C1CCS(=O)(=O)CC1,,91.6%
CS(=O)(=O)c1ccc([C@@H](CC2CCCC2)C(=O)Nc2nccs2)cc1,,81.3%
CC(=O)O/N=C1\C(=O)N(Cc2cc(Cl)ccc2Cl)c2ccc(Cl)cc21,2.95 µM (active),
COCCOC(=O)N1CCN(S(=O)(=O)c2cc(F)c(Oc3ccc(Cl)cc3)c(F)c2)C(C(=O)NO)C1 (stereo not given),5.9 µM (active),
Cn1nccc1Nc1nccc(-c2cc3c(s2)C(C)(C)N(CCN2CCOCC2)C3=O)n1,6.61 µM (active),
O=c1cc(N2CCOCC2)oc2c(-c3ccc4c(c3)OCCO4)csc12,5.25 µM (active),
O=C(C[C@@H]1C/C=C\CCC(=O)O[C@H](c2ccccc2)CNC1=O)NCc1ccc(Cl)cc1,,113%
Cc1nc(-c2cn3c(n2)-c2ccc(-c4cnn(C(C)(C)C(N)=O)c4)cc2OCC3)n(C(C)C)n1,16.6 µM (active),
Cc1ccc(-n2nc(C(C)(C)C)cc2NC(=O)NCc2cc(F)ccc2Oc2ccc3c(cnn3CCO)c2)cc1,0.296 µM (active),
COc1cc2c3c(n(CCCn4ccnc4)c(=O)c2cc1OC)-c1cc2c(cc1C3=O)OCO2,0.0263 µM (active),
Cc1c(NC(=O)OC[C@@H]2COCCN2)cn2ncnc(Nc3ccc4c(cnn4Cc4cccc(F)c4)c3)c12,20.9 µM (active),
Cn1c(NCCN(CCO)CCCc2ccc([N+](=O)[O-])cc2)cc(=O)n(C)c1=O,,94.1%
CN(C(=O)c1c(O)c2ccccc2n(C)c1=O)c1ccccc1,,82.5%
C[C@]12CC[C@@H]3c4ccc(O)cc4CC[C@H]3[C@@H]1C[C@@H](O)[C@@H]2O,,93.5%
CN(C)C(N)=NC(=N)N,,106%
CCS(=O)(=O)c1ccc2oc(-c3ccc4ccccc4c3)nc2c1,,95.9%
COc1cc2ncnc(Nc3ccc(O)c(Br)c3)c2cc1OC,5.25 µM (active),
CC1(C)O[C@@H]2C[C@H]3[C@@H]4CCC5=CC(=O)C=C[C@]5(C)[C@H]4[C@@H](O)C[C@]3(C)[C@]2(C(=O)CO)O1,,84.4%
Cc1ccc(S(=O)(=O)Nc2cc(C(F)(F)F)ccc2C(=O)Nc2nc(-c3ccccc3)cs2)cc1,7.42 µM (active),
CN(C)c1ccc(O)c2c1C[C@H]1C[C@H]3[C@H](N(C)C)C(=O)C(C(N)=O)=C(O)[C@@]3(O)C(=O)C1=C2O,13.2 µM (active),
